DT40 TDP1 no CPT: qHTS for Inhibitors of human tyrosyl-DNA phosphodiesterase 1 (TDP1): qHTS in cells in absence of CPT; DT40 Tdp1-/- hTDP1 cells, no CPT, ATP luminescence, 48 h; Potency, µM (titrated, usually from 46.2 µM), most hits filed as inhibitors; 420,000 tested, 15% active; AID 686978, 2013; also: nearly all actives have a fitted effect of over 55% in size
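Chicken DT40 Tdp1-/- cells stably complemented with human TDP1 were seeded at 400 cells/well with DMSO in place of 20 nM camptothecin. After compound pinning, cells grew at least 48 hr at 37 °C; viability read by CellTiter-Glo luminescence.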
TDP1 inh: qHTS Assay for Inhibitors of Tyrosyl-DNA Phosphodiesterase (TDP1); recombinant TDP1, AlphaScreen DNA substrate cleavage; Potency, µM (doses to about 130 µM), actives largely listed as inhibitors; 350,000 tested, 0.28% active; AID 485290, 2010; also: nearly all actives have a fitted effect of over 40% in size
Target sequence (Q9NUW8 whole entry, looked up): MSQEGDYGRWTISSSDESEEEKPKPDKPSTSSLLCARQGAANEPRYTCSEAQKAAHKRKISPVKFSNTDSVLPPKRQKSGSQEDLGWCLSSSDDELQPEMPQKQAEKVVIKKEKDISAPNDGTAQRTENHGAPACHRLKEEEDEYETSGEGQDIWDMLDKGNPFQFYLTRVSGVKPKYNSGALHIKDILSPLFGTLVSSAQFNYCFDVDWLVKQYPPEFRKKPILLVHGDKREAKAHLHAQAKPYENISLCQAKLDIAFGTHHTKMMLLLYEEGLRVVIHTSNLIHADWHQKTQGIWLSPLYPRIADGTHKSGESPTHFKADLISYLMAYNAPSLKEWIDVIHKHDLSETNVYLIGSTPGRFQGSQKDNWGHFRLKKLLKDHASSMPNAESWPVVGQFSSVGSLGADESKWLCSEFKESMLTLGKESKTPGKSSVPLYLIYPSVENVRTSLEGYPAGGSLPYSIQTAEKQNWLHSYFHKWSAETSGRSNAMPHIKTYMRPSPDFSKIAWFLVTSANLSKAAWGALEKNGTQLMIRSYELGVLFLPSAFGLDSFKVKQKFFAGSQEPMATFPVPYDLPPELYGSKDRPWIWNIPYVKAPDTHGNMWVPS
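AlphaScreen read-out: signal falls as enzyme removes the 3' tyrosine-FITC from a 5'-biotinylated DNA oligo (15 nM, 5 min, RT). Enzyme was E. coli-made recombinant Tdp1 at 1 nM, exposed to compound for 15 min beforehand; beads 10 ug/ml, 10 min.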
uPA generation: qHTS for Inhibitors of Cell Surface uPA Generation; cell surface uPA generation assay, qHTS; Potency, µM (top dose mostly 38.3 µM), most hits filed as inhibitors; 330,000 tested, 0.31% active; AID 540303, 2011; active = well fitted inhibition curve with a large enough effect; inconclusive = small, poorly fitted or top-dose-only effect; inactive = no such curve, though single readings can be large or run the other way; tested in mouse RAW 264.7 cells; also: nearly all actives have a fitted effect of over 55% in size
TDP1 cell CPT: qHTS for Inhibitors of human tyrosyl-DNA phosphodiesterase 1 (TDP1): qHTS in cells in presence of CPT; chicken DT40 Tdp1-/-;hTDP1 cells + 20 nM CPT, ATP luminescence, 48 h; Potency, µM (doses to about 46.2 µM), hits mostly inhibitors; 420,000 tested, 12% active; AID 686979, 2013; also: nearly all actives have a fitted effect of over 55% in size
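Chicken DT40 Tdp1-/- cells complemented with human TDP1, 400 cells/well, exposed to compounds plus 20 nM camptothecin for at least 48 h at 37 C; viability read as ATP content by CellTiter-Glo luminescence.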
miR-21 reporter: qHTS Assay for Modulators of miRNAs and/orActivators of miR-21; HeLa miR-21 FLuc reporter, luciferase, 48 h; Potency, µM (titrated, usually from 38.3 µM), most hits filed as activators; 340,000 tested, under 10 active;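 also: miR-21 action dims this reporter so a rising signal means less miR-21 action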
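HeLa cells endogenously expressing miR-21, stably carrying CMV-driven firefly luciferase with a downstream miR-21 binding site, 2000 cells/well. Titrations up to approximately 40 uM, 48 hours; luciferase luminescence read.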
Numbers stand for hits; - = inactive; ? = inconclusive; . = no result shown; [ ] = dose if it differs, or a comment. Only some compounds are listed: those with a hit (about 16% of all), similar ones and a draw of the others. Unless noted, calls follow the shape of the dose curve; as a rule, active = well fitted curve in the direction sought with a large enough effect; inconclusive = small, poorly fitted or top-dose-only effect, or another doubt; inactive = no such curve, though single readings can be large; an effect the other way counts as inactive or inconclusive.

SMILES	DT40 TDP1 no CPT	TDP1 inh	uPA generation	TDP1 cell CPT	miR-21 reporter
Cc1ccc(S(=O)(=O)NCC(=O)OCc2csc(CC(=O)Nc3ccccc3C)n2)cc1C	?	.	-	-	.
CC(=O)/C=C\c1ccccc1OC(=O)c1cc2ccccc2oc1=O	-	-	?	-	-
COc1ccc(-n2c(CN3CCOCC3)nc3ccc([N+](=O)[O-])cc3c2=O)c(OC)c1	-	.	-	-	-
Cc1csc(NC(=O)CSc2nsc(SCC(=O)Nc3nc(C)cs3)c2C#N)n1	12.6µM	-	.	15.8µM	-
COc1ccc(S(=O)(=O)N(C(=O)c2ccncc2)c2ccc3oc4c(c3c2)CCCC4)cc1	20.6µM	-	-	18.4µM	-
Cc1nnc(N2C(=O)C(=O)/C(=C(/O)c3ccc4c(c3)CC(C)O4)C2c2ccccc2F)s1 (stereo unspecified)	-	-	-	-	-
COC(=O)c1sc2nc(SCc3cccc(Cl)c3)n(N)c(=O)c2c1C	?	-	-	-	-
O=c1[nH]c2ccc(S(=O)(=O)Nc3ccc(Cl)cc3)cc2o1	-	-	-	-	-
CC(C)c1cc(C(=O)N2CCN(C(c3ccccc3)c3ccccc3)CC2)no1	?	-	-	?	-
CCOc1ccc(S(=O)(=O)N(CC(=O)NCCSCc2ccccc2)c2ccccc2)cc1	-	.	.	-	-
CCN(CC(=O)NCc1ccc(F)cc1)C(=O)/C=C/c1ccc(S(=O)(=O)N(CC)CC)cc1	21µM	-	-	23µM	-
COC(=O)C1CSC(C(=O)OC)N1C(=O)CN1CC(C)OC(C)C1 (stereo unspecified)	-	-	.	-	-
CC(C)=C1SC(N2CCN(c3cccc(C(F)(F)F)c3)CC2)=NC1=O	?	-	.	?	-
O=C(COc1ccccc1Cl)Nc1cccc(S(=O)(=O)NC2=NCCCCC2)c1	?	-	-	?	.
CN(Cc1ccc(Cl)cc1Cl)C(=O)c1cccc(S(=O)(=O)N2CCN(c3ccccc3)CC2)c1	16µM	.	-	26µM	.
Cc1c(C(=O)OC(C)C(C)C[N+](C)(C)C)oc2ccccc12 (stereo unspecified)	?	-	-	?	-
CCCCN(CC)CCCNC(=O)c1cc2c(=O)[nH]c3ccccc3c2s1	23µM	-	-	?	-
Fc1ccc(N2CCN(Cc3cnc(N4CCOCC4)s3)CC2)cc1	-	-	-	-	-
Cc1ccc(Nc2ccc(C(=O)N3CCCC3)cn2)c(C)c1	25.9µM	-	-	?	-
COc1ccccc1NC(=O)c1sc2nc3c(cc2c1N)CCCCCC3	13µM	.	.	?	-
OC(c1cc(F)cc(Cl)c1)c1ncc(-c2ccc(Cl)cc2)[nH]1 (stereo unspecified)	?	.	.	18.4µM	.
O=C(C1CCCN(S(=O)(=O)c2ccc(Br)cc2)C1)N1CCN(Cc2ccccc2)CC1 (stereo unspecified)	?	-	-	16µM	-
CC(C)(C)C(=O)Nc1ccc(C(=O)Nc2cccc(Oc3ccc(C(=O)O)c(C(=O)O)c3)c2)cc1	-	35µM	?	-	-
CCCOc1cccc(C(=O)NCCNC(=O)c2ccc(C)nc2)c1	-	-	-	-	-
COc1ccc(NC(=O)c2ccc3c(=O)n(Cc4ccco4)c(=S)[nH]c3c2)c(OC)c1	13µM	-	-	?	-
SMILES	DT40 TDP1 no CPT	TDP1 inh	uPA generation	TDP1 cell CPT	miR-21 reporter
CC(=O)N1CCCC(c2cc(C(=O)Nc3ccccc3)no2)C1 (stereo unspecified)	?	.	.	-	.
CCOC(=O)N1CCN(c2ccnc3cc(Cl)ccc23)CC1	14.6µM	-	-	?	-
c1ccc(-c2ccccc2OCCCCN2CCCCCC2)cc1	?	-	?	18µM	-
COc1ccc(CNC(=O)C2CC(C)=CCC2C(=O)O)cc1 (stereo unspecified)	-	.	-	?	-
CCCCOc1ccc(C(NC(=O)OCC)NC(=O)OCC)cc1	-	-	-	-	-
Cc1ccc2ccc3ccc(C)nc3c2n1	0.146µM	.	?	0.0164µM	-
O=C(NCc1ccccc1Cl)c1cc(-c2ccccc2)n[nH]1	?	-	.	?	-
CC(C)[C@H](NS(=O)(=O)c1ccccc1)C(=O)OCC(=O)NCc1ccc2c(c1)OCO2	-	-	-	-	.
Cc1ccc(Nc2c(-c3ccc(C)s3)nc3cccc(C)n23)cc1	12.6µM	-	.	12.6µM	.
CN1CC(c2ccccc2)C2(SC(=S)N(Cc3ccco3)C2=O)C12C(=O)Nc1ccccc12 (stereo unspecified)	11µM	-	.	-	?
O=C1CC/C=C\C[C@@H](CC(=O)N(CCO)Cc2ccccc2)C(=O)N[C@H](Cc2c[nH]c3ccccc23)CO1	?	-	-	16µM	.
OC(c1cccc(Cl)c1)c1ncc(-c2cccc(C(F)(F)F)c2)[nH]1 (stereo unspecified)	23µM	.	.	?	.
CCOC(=O)c1ccc(N2C(=O)c3n[nH]c(-c4ccco4)c3C2c2ccc(C(=O)OC)cc2)cc1 (stereo unspecified)	15µM	-	.	26µM	?
Cc1cccc(C)c1NC(=O)C(c1ccccc1)N1CCC2(CC1)OCCO2 (stereo unspecified)	-	.	-	-	.
Cc1nc(-c2ccc(F)cc2)sc1CCNC(=O)c1ccc(C(C)(C)C)cc1	16µM	-	.	15µM	?
COc1ccc([C@@H]2C[C@H]3CN(Cc4ccccc4OC)C(=O)[C@]34CCCN24)cc1C	18µM	-	-	?	-
N#Cc1cc2c(=O)n3ccccc3nc2n(Cc2cccnc2)c1=O	-	.	-	-	.
Cc1nnc2c(SC(C)C)nc3ccccc3n12	?	-	?	?	-
